Compound activity deposited in PubChem BioAssay by several laboratories.
Y pestis TopoI – Yersinia pestis topoisomerase I inhibitors, primary screen, biochemical, cleavage product accumulation, plate reader, single point; DNA topoisomerase I (Yersinia pestis CO92); Y. pestis Topo-I cleavage product accumulation; activity, % at 10 µM; actives 0.064% (n = 360,000); AID 504884, 2011; in the data active means activity above about 50%, passing the limit was not always enough
TcdB inh – TcdB glycohydrolase inhibitors, primary screen, biochemical, single point, plate reader. Toxin B (Clostridioides difficile), P18177. TcdB glycohydrolase enzymatic assay. inhibition, % at 9.99 µM. actives 0.24% (n = 350,000). AID 652162, 2013; in the data active means inhibition above about 10%
Mtb FBA inh – Mtb FBA enzyme inhibitors, primary screen, biochemical, fluorescence, strain H37Rv; actives 2.3% (n = 360,000); inhibition, % at 1 µM; Fructose-bisphosphate aldolase (Mycobacterium tuberculosis (strain ATCC 25618 / H37Rv)), …; purified M. tuberculosis FBA, fluorescence read-out; in the data active means inhibition above about 27%;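 further: 0% = vehicle and 100% = reference inhibitor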
Target sequence (P9WQA3 whole entry, looked up): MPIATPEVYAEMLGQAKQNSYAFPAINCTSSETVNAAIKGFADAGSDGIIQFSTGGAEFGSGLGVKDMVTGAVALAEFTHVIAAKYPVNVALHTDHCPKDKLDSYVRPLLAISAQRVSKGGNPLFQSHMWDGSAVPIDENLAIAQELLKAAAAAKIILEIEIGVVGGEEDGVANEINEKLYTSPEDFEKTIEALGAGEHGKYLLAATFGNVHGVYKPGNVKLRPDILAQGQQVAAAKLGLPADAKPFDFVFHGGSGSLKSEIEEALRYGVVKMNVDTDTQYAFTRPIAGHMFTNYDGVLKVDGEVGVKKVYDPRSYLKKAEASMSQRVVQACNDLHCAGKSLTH
PrPC TRFRET – inhibitors of human cell surface prion protein PrPC, primary screen, cell-based, TR-FRET; Major prion protein (Homo sapiens), P04156; inhibition, % at 13.8 µM; TR-FRET read-out; actives 0.43% (n = 370,000); in the data active means inhibition above about 24%; further: 0% = median of the test wells and 100% = reference compound wells
GDH-TPI inh – GDH-TPI coupling enzyme inhibitors, primary screen, artefact control for M. tuberculosis FBA inhibitor project, biochemical, absorbance, full deck; GDH-TPI coupled enzyme counterscreen, NADH absorbance; inhibition, % at 4.8 µM; actives 1.2% (n = 360,000); in the data active means inhibition above about 30%;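 further: 0% = DMSO wells and 100% = wells lacking the enzyme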
Starred values were filed as active, the others as inactive. An excerpt weighted towards active compounds, which were near 3.2% of everything screened.

What do the screens show for `NC(=O)COc1ccc2cc(-c3ccc(F)cc3)c(=O)oc2c1`?
Y pestis TopoI: 6.9; TcdB inh: 1.0; Mtb FBA inh: active; PrPC TRFRET: -8.7; GDH-TPI inh: 17.9

Results for CC1(C)CC(=O)C=C(c2cc3ccccc3s2)C1 ?
Y pestis TopoI: -6.0; TcdB inh: 1.4; Mtb FBA inh: 10.0; PrPC TRFRET: -3.4; GDH-TPI inh: 30.2

What do the screens show for `COc1cc(/C=C/C(C)=NNc2ccccc2)ccc1O`?
Y pestis TopoI: -17.1; TcdB inh: 7.3; Mtb FBA inh: 1.5; PrPC TRFRET: 7.7; GDH-TPI inh: 32.3*

How did CCCCNC(=O)CSc1nc2ccccc2c(=O)n1Cc1ccc2c(c1)OCO2 do in these assays?
Y pestis TopoI: 2.5; Mtb FBA inh: 1.3; PrPC TRFRET: -2.1; GDH-TPI inh: -7.3

What do the screens show for `CCN(CC)c1ccc(N=Cc2c(O)[nH]c(=O)[nH]c2=O)cc1`?
Y pestis TopoI: 10.8; TcdB inh: -0.2; Mtb FBA inh: -6.3; PrPC TRFRET: -4.9; GDH-TPI inh: 35.0*

What do the screens show for `CCSc1nc(N)c(C#N)c(-c2ccco2)c1C#N`?
Y pestis TopoI: 1.2; Mtb FBA inh: 2.6; PrPC TRFRET: -1.8; GDH-TPI inh: 5.8

How did O=C(C[C@@H]1CC[C@H]2[C@@H](COC[C@@H](O)CN2Cc2cccc(Cl)c2)O1)NCc1cccc(F)c1 do in these assays?
TcdB inh: -2.2

Results for Cc1noc(C)c1NC(=O)N(C)C[C@@H]1Oc2ccc(NC(=O)Nc3ccc(F)cc3)cc2C(=O)N([C@@H](C)CO)C[C@@H]1C ?
TcdB inh: -2.3

How did C[C@H]1CN([C@@H](C)CO)C(=O)CCCn2nncc2CO[C@H]1CN(C)Cc1cccc2c1OCCCO2 do in these assays?
TcdB inh: -0.1

Results for CC(C)Cn1nc(NC(=O)C2CCCO2)c2cc3ccccc3nc21 (stereo unspecified) ?
Y pestis TopoI: 2.3; Mtb FBA inh: 9.8; PrPC TRFRET: -13.1; GDH-TPI inh: -1.5

What do the screens show for `Cn1cnnc1SCC(=O)N1N=C2/C(=C/c3ccco3)CCCC2C1c1ccco1` (stereo unspecified)?
Y pestis TopoI: 14.1; Mtb FBA inh: 0.0; PrPC TRFRET: -2.1; GDH-TPI inh: 18.6

Results for Cc1ccc(C)c(NC(=S)N(Cc2cccc(Br)c2)CC2CCC(C(=O)O)CC2)c1 (stereo unspecified) ?
Y pestis TopoI: -10.2; TcdB inh: 1.0; Mtb FBA inh: -7.4; PrPC TRFRET: 3.9; GDH-TPI inh: -5.2

Results for CC(C)Cc1[nH]c(=O)c(C#N)c2c1COC(C)(C)C2 ?
Y pestis TopoI: 6.3; Mtb FBA inh: 16.5; PrPC TRFRET: -3.6; GDH-TPI inh: 31.0*

What do the screens show for `CN(C)/C=C/c1[nH]c(=O)[nH]c(=O)c1[N+](=O)[O-]`?
Y pestis TopoI: 0.4; TcdB inh: 0.6; Mtb FBA inh: 0.6; PrPC TRFRET: -2.2; GDH-TPI inh: 8.2

What do the screens show for `Cc1ccc(-c2nnc(NC(=O)c3ccco3)s2)cc1`?
Y pestis TopoI: -1.0; TcdB inh: -0.4; Mtb FBA inh: 1.1; PrPC TRFRET: -2.5; GDH-TPI inh: 22.6

What do the screens show for `COc1cc(-c2cc(-c3ccc(O)cc3)nc(N)c2C#N)ccc1O`?
Y pestis TopoI: -10.1; TcdB inh: 0.0; Mtb FBA inh: 5.1; PrPC TRFRET: -11.2; GDH-TPI inh: 17.8

What do the screens show for `COc1ccc(-c2ccnc3nc(-n4cccc4)nn23)cc1`?
Y pestis TopoI: 10.7; Mtb FBA inh: 6.3; PrPC TRFRET: 0.7; GDH-TPI inh: 11.2

What do the screens show for `Cc1ccc(/C=N/NC(=O)c2nnn(-c3nonc3N)c2CSc2ccccc2)o1`?
Y pestis TopoI: 7.2; TcdB inh: 1.1; Mtb FBA inh: 1.0; PrPC TRFRET: -1.0; GDH-TPI inh: 39.5*

What do the screens show for `CC(=O)c1ccc(N2CCN(C(=O)C3CCC3)CC2)cc1`?
Y pestis TopoI: -3.1; Mtb FBA inh: -0.3; PrPC TRFRET: -4.6; GDH-TPI inh: 44.5*

How did COc1ccc(C(C[N+](=O)[O-])c2c(-c3ccccc3)cc3ccccn23)cc1OC (stereo unspecified) do in these assays?
Y pestis TopoI: 5.2; Mtb FBA inh: 0.6; PrPC TRFRET: -6.3; GDH-TPI inh: 11.6

What do the screens show for `Cc1noc(/C=C/N(C)C)c1S(=O)(=O)N1CCN(c2ccc(F)cc2)CC1`?
Y pestis TopoI: 21.5; TcdB inh: 0.2; Mtb FBA inh: -2.5; PrPC TRFRET: 3.9; GDH-TPI inh: 34.0*

Results for CCN(CC)Cc1c(O)ccc2c(=O)c(Oc3ccccc3OC)c(C)oc12 ?
Y pestis TopoI: 8.5; TcdB inh: 1.0; Mtb FBA inh: active; PrPC TRFRET: 4.7; GDH-TPI inh: 21.7

What do the screens show for `COc1ccccc1-c1cc(C(F)(F)F)nc(N2CCN(c3ccccc3)CC2)n1`?
Y pestis TopoI: -3.1; Mtb FBA inh: 27.9*; PrPC TRFRET: -5.4; GDH-TPI inh: -0.9

Results for Cc1ccc(OCc2cc(C(=O)N3CCc4sccc4C3)no2)cc1C ?
Y pestis TopoI: 53.6*; TcdB inh: -0.1; Mtb FBA inh: 1.0; PrPC TRFRET: 6.8; GDH-TPI inh: -2.8

Results for CCOc1cc(/C=C2\NC(=O)NC2=O)cc([N+](=O)[O-])c1O ?
Y pestis TopoI: -5.3; TcdB inh: -0.6; Mtb FBA inh: -3.6; PrPC TRFRET: -33.5; GDH-TPI inh: 32.1*

How did C[C@@H]1CCCCO[C@H](CN(C)CC2CC2)[C@H](C)CN([C@H](C)CO)C(=O)c2cc(NS(=O)(=O)c3ccc(F)cc3)ccc2O1 do in these assays?
TcdB inh: -6.0

Results for O=C(Nc1ccc([N+](=O)[O-])cc1)C1C(c2ccccc2)=C1c1ccccc1 ?
Y pestis TopoI: -10.6; TcdB inh: 0.3; Mtb FBA inh: 2.6; PrPC TRFRET: -1.7; GDH-TPI inh: 33.3*

Results for N#C[C@H]1[C@H](c2ccc(C#Cc3ccccc3F)cc2)[C@@H](CO)N1C(=O)C1CCCC1 ?
TcdB inh: -0.3

Results for CCN(CC)c1ccc(C2=NNC(=O)CC2C)cc1[N+](=O)[O-] (stereo unspecified) ?
Y pestis TopoI: -1.2; Mtb FBA inh: -6.2; PrPC TRFRET: -15.3; GDH-TPI inh: 31.0*

Results for Nc1ccc(C(=O)N/N=C/c2cn(Cc3ccc(F)cc3)c3ccccc23)cc1 ?
Y pestis TopoI: -8.3; TcdB inh: -1.9; Mtb FBA inh: 1.9; PrPC TRFRET: 13.5; GDH-TPI inh: 32.8*

Results for CCCOc1ccc(C2=CC(=O)C[C@H](c3ccc(OC)cc3)C2)cc1 ?
Y pestis TopoI: 60.3*; TcdB inh: 0.2; Mtb FBA inh: -0.5; PrPC TRFRET: -7.3; GDH-TPI inh: 10.8

Results for COc1ccc(C2C=C(C)Nc3nc(SC)nn32)cc1 (stereo unspecified) ?
Y pestis TopoI: 4.4; Mtb FBA inh: 149.3*; PrPC TRFRET: -2.0; GDH-TPI inh: 20.1
